Rows were chosen to be rich in hits. Some 3.3% of all compounds tested hit in one or more screens of this group.
SMARCA2 activ: activators of SMARCA2 function; hit rate 1% among 370,000; AID 652017; activation, % at 9.1 µM; MG213 cells, MMTV-luciferase reporter, dexamethasone, overnight; in the data active = activation above about 7.8%;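 also: 0% = vehicle wells and 100% = reference activator wells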
Gli-Sufu block: antagonists of Gli-Sufu signaling | inhibition, % at 5 µM | Sufu-KO-LIGHT fibroblasts, Gli luciferase reporter luminescence | hit rate 0.74% among 340,000;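 active = inhibition above about 55%, limit read from the data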;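 also: 0% = DMSO-treated cells and 100% = wells with medium but no cells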
697 NFkB inh: lowers PMA/ionomycin-induced NF-kB signal in 697 B cells. 697 B-cell NF-kB luciferase reporter, 16 h. inhibition, % at 4 µM. hit rate 0.33% among 330,000; in the data active = inhibition above about 35%
esBAF inh: SWI/SNF esBAF complex inhibition. mouse ES cells, Bmi1-luciferase knock-in reporter, 24 h; 100% = twice the neutral-well signal. reporter increase, % at 12.5 µM. hit rate 2% among 350,000. AID 602393; in the data active = activation above about 40%; inconclusive = no clear call, values can overlap the other calls;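 also: 0% = median of the plate's neutral control wells and 100% = double that signal; a rise in the Bmi1 reporter signal indicates esBAF inhibition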
Jurkat NFkB inh: inhibitors of the PMA/ionomycin-induced NF-kB reporter in Jurkat cells; PMA/ionomycin-induced NF-kB luciferase reporter, luminescence; inhibition, % at 4 µM; hit rate 0.53% among 330,000; in the data active = inhibition above about 50%
Jurkat NFkB conf: lowers PMA/ionomycin-induced NF-kB signal in Jurkat cells | shares compounds with Jurkat NFkB inh | Jurkat NF-kB luciferase, 16 h | inhibition, % at 4 µM | hit rate 27% among 2,700;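 active = inhibition reaching about 45% at 4 µM in either replicate, limit read from the data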;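 also: plate controls were PMA/ionomycin stimulated DMSO wells for no effect and unstimulated DMSO wells for full effect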
* hit, by the source's call; ? = inconclusive; / = not tested or not shown.

SMILES	SMARCA2 activ	Gli-Sufu block	697 NFkB inh	esBAF inh	Jurkat NFkB inh	Jurkat NFkB conf
CC(=O)NS(=O)(=O)c1ccc(NC(=S)NC(=O)CC(C)C)cc1	0.9	0.4	-0.7	/	-9.1	/
COC(=O)c1ccc(C)c(NS(=O)(=O)c2ccc3c(c2)OCCO3)c1	/	49.4	2.6	-7.5	58.0*	51.9*
CO[C@H]1CN(C)C(=O)c2cc(NC(=O)NC(C)C)ccc2OC[C@@H](C)N(CC2CC2)C[C@H]1C	/	/	/	-2.7	/	/
Cc1cccc(Nc2ncc3c(n2)CC(c2ccco2)CC3=O)c1 (stereo not given)	0.1	8.1	12.3	14.6	15.4	/
O=[N+]([O-])c1ccc(N/N=C/c2ccccc2O)cc1	-2.9	21.8	-32.8	68.7*	60.7*	-30.6
CC1C/C(=C/c2ccncc2)C(=O)/C(=C/c2ccncc2)C1 (stereo not given)	-9.8	-3.2	-128.5	-13.9	95.6*	39.2
CCCNC(=O)N(C)C[C@H]1Oc2ncc(-c3ccc(OC)cc3)cc2C(=O)N([C@@H](C)CO)C[C@H]1C	/	/	/	3.6	/	/
CCC(=O)Nc1ccc2c(c1)ncn2-c1ccc(OC)cc1	1.6	-42.9	-13.5	36.3	-24.1	/
Cc1noc(C)c1COc1cccc(C(=O)OC(C)C(=O)Nc2ccc3c(c2)OCO3)c1 (stereo not given)	-5.0	4.3	10.6	-5.3	58.0*	23.4
O=C(c1cnccn1)N1CC[C@@H]2[C@H]1c1cc(-c3cccc(F)c3)ccc1N[C@@H]2CO	/	/	/	5.9	/	/
COc1cccc2c(N/N=C/c3ccccc3)cc(C)nc12	4.7	-5.5	-15.8	6.3	-15.0	/
CN(CC(=O)Nc1ccccc1Br)C(=O)c1ccc(COc2ccccc2)cc1	-0.1	5.3	-3.6	5.0	-26.5	/
CNC[C@@H]1Oc2ccc(NS(=O)(=O)c3cn(C)cn3)cc2CC(=O)N([C@H](C)CO)C[C@H]1C	/	/	/	0.6	/	/
C[C@@H]1CN([C@H](C)CO)C(=O)c2cc(NS(=O)(=O)c3ccccc3)ccc2O[C@@H]1CN(C)CC1CCCCC1	/	/	/	-0.6	/	/
C[C@@H]1CN([C@H](C)CO)C(=O)Cc2cc(NC(=O)Nc3cccc4ccccc34)ccc2O[C@H]1CN(C)C(=O)Nc1ccc(C(F)(F)F)cc1	/	/	/	-2.6	/	/
CCC(=O)c1ccc(OCC(=O)Nc2ccccc2N2CCCCC2)cc1	-2.1	7.4	-10.8	-2.1	51.4*	10.8
Cc1ccccc1-c1cnc2c(c1)C(=O)N([C@@H](C)CO)C[C@@H](C)[C@H](CN(C)Cc1cncnc1)O2	/	/	/	0.4	/	/
CCCOc1ccc2ccccc2c1/C=C1\SC(=O)NC1=O	-0.4	13.8	-57.7	1.5	-1.3	/
Cc1ccc(NC(=O)Nc2ccc3c(c2)C(=O)N(C)[C@@H]2CC[C@@H](CC(=O)O)O[C@H]2CO3)cc1	/	/	/	3.8	/	/
Cc1ccc(S(=O)(=O)/N=S(/C)c2ccccc2)cc1 (stereo not given)	-1.9	1.2	6.1	/	9.0	/
Cc1ccc(NC(=O)c2cc(-c3ccc4c(c3)OCO4)on2)cc1C	-0.1	-1.8	-8.8	6.2	11.8	/
COc1ccc(-c2cc3cc(OC)c(OC)cc3cn2)cc1OC	5.1	-18.1	-9.2	/	-32.7	/
COc1ccccc1C(=O)Nc1ccc2c(c1)CCCN2C(=O)c1ccccc1	-0.4	-16.4	-2.7	26.9	-1.7	/
CCc1ccc(Nc2ncc3c(n2)CC(C)CC3=O)cc1 (stereo not given)	0.0	-112.4	-164.4	/	-172.0	-91.3
CN(C)S(=O)(=O)c1cccc(C(=O)OCC(=O)Nc2ccc3c(c2)OCCO3)c1	0.3	-1.4	1.0	-3.8	-11.7	/
SMILES	SMARCA2 activ	Gli-Sufu block	697 NFkB inh	esBAF inh	Jurkat NFkB inh	Jurkat NFkB conf
NNC(=O)c1csc(COc2cc(Cl)cc(Cl)c2)n1	-2.7	-1.0	-5.0	/	11.9	/
Cc1ccc2c(c1)Sc1c(ccc3ccccc13)N2	4.3	-91.8	-219.3	51.2*	-170.8	-28.0
COc1ccc(C(=O)Cc2nnc(C)s2)c(OC)c1	3.0	-11.6	-9.4	/	-12.1	/
Cc1ccc(/C=N/NC(=O)c2cc(-c3cccnc3)nc3ccccc23)cc1	-2.8	-3.5	-14.5	/	62.8*	11.6
O=S(=O)(c1ccc2nnn(O)c2c1)N1CCOCC1	-0.4	2.1	6.4	-4.6	-15.8	/
Cc1ccc(S(=O)(=O)NCc2ccc(C(=O)N3CCN(c4ccc([N+](=O)[O-])cc4)CC3)cc2)cc1	-4.6	26.3	0.5	-31.3	58.7*	53.3*
CCOC(=O)Cc1nn(Cc2ccccc2)c(=O)c2ccccc12	4.6	4.0	-5.6	/	7.7	/
COc1cc(C2=NOC(C(=O)NCc3cccs3)C2)cc(OC)c1OC (stereo not given)	-0.6	2.7	-66.7	1.3	50.3*	36.1
CC1CCN(c2ncnc3c2cnn3-c2ccccc2)CC1	3.9	-111.2	-184.6	16.4	-187.0	-106.2
Oc1ccccc1N=Nc1nc(-c2ccccc2)c(-c2ccccc2)[nH]1	-3.0	93.0*	-17.4	-57.2	58.5*	75.9*
Fc1ccccc1Cn1nnc(-c2ccc3c(c2)OCO3)n1	5.0	-149.7	-149.6	21.7	-162.4	-127.2
Cc1ccc(S(=O)(=O)N(C)C[C@H]2Oc3ccc(NC(=O)Nc4ccc(F)cc4)cc3C(=O)N([C@H](C)CO)C[C@H]2C)cc1	/	/	/	-0.4	/	/
COC(=O)C1Cc2c([nH]c3ccccc23)CN1 (stereo not given)	-5.5	-3.4	-7.7	-2.2	53.3*	7.8
COC(=O)Cc1ccc2sc(-c3ccccc3)nc2c1	2.8	-77.3	-93.3	38.7	-156.4	-98.8
COC(=O)c1ccc(COc2cc(O)c3c(c2)OC(C)(C)CC3=O)cc1	2.1	0.2	-25.7	21.4	-1.2	/
Cc1cc(C)c(CN2CCN(C(=O)Cn3cnc4c(OCc5ccccc5)ncnc43)CC2)c(C)c1	-7.3	45.6	33.2	-4.0	59.0*	59.4*
O=c1[nH]c2ccccc2cc1-c1nnn(-c2ccccc2)n1	-0.1	-17.7	-4.0	5.0	-2.7	/
C[C@@H]1CN([C@@H](C)CO)C(=O)Cc2cc(NC(=O)CCN3CCOCC3)ccc2O[C@H]1CN(C)Cc1ccc(C(=O)O)cc1	/	/	/	-1.3	/	/
CCc1ccc(CNc2ccc3c(c2)ncn3C)cc1	4.1	-65.5	-60.9	/	-80.8	/
CCCCCN=C(N)N/N=C/c1c[nH]c2ccc(OC)cc12	-9.6	31.0	-12.6	-79.5	99.6*	30.8
COc1ccc(NC(=O)N(C)C[C@H]2Oc3ccc(NS(=O)(=O)c4c(C)noc4C)cc3CC(=O)N([C@H](C)CO)C[C@H]2C)cc1	/	/	/	1.5	/	/
CSC1=NC(C(Cl)(Cl)Cl)N=C(c2ccc(C)cc2)N1 (stereo not given)	-4.7	1.6	-4.6	/	70.2*	44.0
O=C(c1ccccc1)N(CC1CCC1)C[C@@H]1N[C@H](CO)[C@@H]1c1ccccc1	/	/	/	-4.2	/	/
CC(=O)Nc1cccc(-c2csc(Nc3ccc(Cl)cn3)n2)c1	2.9	-132.5	-194.0	/	-156.3	-76.0
Cn1c(=O)[nH]c(=O)c2c1nc(CN1CCN(c3cccc(Cl)c3)CC1)n2Cc1ccccc1Cl	-1.6	7.1	-30.5	-41.3	56.9*	12.3
Cc1noc(C)c1CSc1nc2ccccc2c(=O)n1-c1ccc(F)cc1F	-0.2	9.9	-8.4	-21.7	49.3	/

High-throughput results from PubChem BioAssay.
